Consider 21 molecules from PubChem BioAssay (NCI).

About 79,000 compounds went through this panel and 15% of them were active in at least one assay; those are over-represented in the sample as a whole. Unmarked numbers belong to inactive results. Active and inactive are the calls of the source. Cut-off read from the data, not from the text of the source: active = growth inhibition above about 70%; inactive = the rest.

Assay [1] is described as follows: NCI Yeast Anticancer Drug Screen. Data for the rad50 strain (AID 155).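 Note: 0% = growth of vehicle-only cultures of the same strain.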 Particulars: S. cerevisiae rad50 strain growth inhibition; at 50.0 µM; hits give high values. In outline:
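Compounds were tested on a yeast strain with an engineered DNA damage repair alteration; the reported value is growth inhibition normalised to vehicle treatment.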

Assay [2] is described as follows: NCI Yeast Anticancer Drug Screen. Data for the mec2-1 strain (AID 157). As to conditions: S. cerevisiae mec2-1 strain, at 50.0 µM, hits give high values. In outline:
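Cells of the genetically defined mec2-1 yeast strain are incubated with test compound. Inhibition of growth is calculated against vehicle-treated controls.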

The nature of assay [3]: NCI Yeast Anticancer Drug Screen. Data for the sgs1 mgt1 strain (AID 161).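 Note: 0% = growth of cultures given vehicle only.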 Particulars: S. cerevisiae sgs1 mgt1 strain, at 50.0 µM, hits give high values. In outline:
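Test agents were incubated with a DNA-repair-mutant yeast strain. Growth was then read and compared against vehicle-treated controls.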

Assay [4] in a line: NCI Yeast Anticancer Drug Screen. Data for the cln2 rad14 strain (AID 165).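 Note: 0% = growth equal to vehicle treated cultures.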 As to conditions: S. cerevisiae cln2 rad14 strain, at 50.0 µM, hits give high values. The gist of the method: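 The screen exposed genetically defined yeast (cln2 rad14) to test compounds and scored growth inhibition relative to vehicle-treated controls.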
A short description of assay [5]: NCI Yeast Anticancer Drug Screen. Data for the bub3 strain (AID 167). As to conditions: S. cerevisiae bub3 mutant strain, at 50.0 µM, hits give high values. In outline: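 Growth of a checkpoint-deficient yeast mutant is measured after compound exposure. Values represent inhibition relative to vehicle.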
A short description of assay [6]: NCI Yeast Anticancer Drug Screen. Data for the mlh1 rad18 strain (AID 175). Particulars: S. cerevisiae mlh1 rad18 strain growth inhibition; at 50.0 µM; hits give high values. The gist of the method:
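Compound-treated yeast growth, normalised to vehicle controls. Strain bears defined DNA repair mutations.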

Turning to `NC(=O)c1ccc(NC=O)cc1`, the growth inhibition is -10.3% in assay [1]; 22.2% in assay [2]; -18.9% in assay [3]; 25.1% in assay [4]; -18.1% in assay [5]; -18.9% in assay [6].

As to `O=S(=O)(O)SCCNCCCCc1ccccc1`, the growth inhibition in assay [1] was -11.2%; in assay [2] it was -3%; in assay [3], 2.3%; in assay [4], -5.35%; in assay [5], -6.4%; in assay [6], -22.8%.

For the molecule `CC1(C)NC(=S)NC1=S`, the growth inhibition in assay [1] was 5.4%; in assay [2] it was -6.9%; in assay [3], -13.9%; in assay [4], -26.9%; in assay [5] it was -4.45%; in assay [6] it was -4.35%.

For the molecule `O=C1C=CC(=O)c2c1c1c(c3c2C2c4ccccc4C3c3ccccc32)C2c3ccccc3C1c1ccccc12`, the growth inhibition is -13.5% in assay [1]; -16.1% in assay [2]; 19.9% in assay [3]; -8.25% in assay [4]; -5.75% in assay [5]; 12.7% in assay [6].

Regarding `NC(=O)C(C1=CCCCC1)c1ccccc1` (stereo unspecified), the growth inhibition in assay [1] is 3.25%; in assay [2] it was -1.3%; in assay [3] it was 2.1%; in assay [4] it was 3.15%; in assay [5], 1.95%; in assay [6] it was 0.9%.

For `CCOC(=O)CNCc1cccc(C)c1`, the growth inhibition in assay [1] is -1.45%; in assay [2], -10.2%; in assay [3], -19.1%; in assay [4], -82.8%; in assay [5], 0.6%; in assay [6] it was 1.95%.

Regarding `C=C1C(=O)C=C2C=C3C(=O)C(C)(C)C[C@]3(O)C12C` (stereo partly specified), the growth inhibition was 84.3% (active) in assay [1]; 92% (active) in assay [2]; 89% (active) in assay [3]; 82.5% (active) in assay [4]; 86.2% (active) in assay [5]; -21.7% in assay [6].

Turning to `c1cc(OCCOc2cccc3ocnc23)c2ncoc2c1`, the growth inhibition was -12.8% in assay [1]; -15.6% in assay [2]; -5.85% in assay [3]; -14.8% in assay [4]; -18.4% in assay [5]; 0.65% in assay [6].

`COc1cc(CCNC2=CC(=O)c3ncccc3C2=O)ccc1O`: the growth inhibition was 31.6% in assay [1]; 34% in assay [2]; -8.25% in assay [3]; 4.95% in assay [4]; 5.8% in assay [5]; 14.3% in assay [6].

As to `C=CCN1C(N)=C(C#N)C(C#N)(C#N)C1CCC` (stereo unspecified), the growth inhibition in assay [1] is 1.2%; in assay [2], 7.65%; in assay [3], -47.9%; in assay [4], 15.8%; in assay [5] it was -16.6%; in assay [6], -36.6%.

Turning to `C/C=C/C(=O)N(CC)c1ccccc1`, the growth inhibition in assay [1] is 37.2%; in assay [2], -2.25%; in assay [3], 10.8%; in assay [4], -8.35%; in assay [5], 2.9%; in assay [6], 33.8%.

For the molecule `O=C(N/C(=C\c1ccccc1)C1Nc2ccccc2C(=O)O1)c1ccccc1` (stereo unspecified), the growth inhibition in assay [1] is -6.8%; in assay [2], 2.95%; in assay [3] it was -19.6%; in assay [4], -17.2%; in assay [5] it was -8.95%; in assay [6], -24.7%.

Regarding `C[C@H](N)[C@@H](O)/C=C/c1ccccc1`, the growth inhibition in assay [1] was 8%; in assay [2], -16.9%; in assay [3] it was -0.05%; in assay [4], -4.7%; in assay [5] it was -9.7%; in assay [6] it was -8.7%.

Turning to `NC(=O)c1ccccc1Sc1ccccc1C(N)=O`, the growth inhibition in assay [1] is -4.6%; in assay [2], 2.35%; in assay [3], 5.4%; in assay [4], 2.45%; in assay [5], 1.65%; in assay [6] it was 0.6%.

For `O=C(Nc1cccc(O)c1)c1ccc([N+](=O)[O-])cc1`, the growth inhibition in assay [1] was 1.5%; in assay [2], 18.6%; in assay [3], 14.4%; in assay [4], -15.3%; in assay [5], 19.7%; in assay [6] it was 23.4%.

`COc1ccc(C(c2ccccc2)c2ccc(OC)cc2)cc1`: the growth inhibition in assay [1] was -7.95%; in assay [2] it was -13%; in assay [3], -12.9%; in assay [4], -124%; in assay [5], 37.7%; in assay [6] it was 4.45%.

For `Cc1c(C(=O)O)c2cc3ccccc3cc2c(=O)n1C`, the growth inhibition in assay [1] is -22.1%; in assay [2], -34.6%; in assay [3], -10.1%; in assay [4], -40.6%; in assay [5], -23.9%; in assay [6] it was -35%.

Turning to `CC1=C(C(=O)NN)CC/C1=N\N`, the growth inhibition is -25.4% in assay [1]; -18.8% in assay [2]; -11.5% in assay [3]; -10.6% in assay [4]; -9.3% in assay [5]; -10.6% in assay [6].

In the case of `O1[SiH]2[SiH]3O[SiH]3[SiH]3O[SiH]3[SiH]12` (stereo unspecified), the growth inhibition is -16.8% in assay [1]; -11.7% in assay [2]; -8.2% in assay [3]; -16.6% in assay [4]; -4.35% in assay [5]; -26.6% in assay [6].

Consider `CCN=C(C#N)NCC`, for which the growth inhibition in assay [1] was 19.2%; in assay [2] it was -3.75%; in assay [3], 20.9%; in assay [4], 16.6%; in assay [5] it was 25.2%; in assay [6] it was 29.8%.

With `COC(=O)C(=O)C(C#N)c1c(Cl)cccc1Cl` (stereo unspecified), the growth inhibition is -5.6% in assay [1]; 39.1% in assay [2]; 0.05% in assay [3]; 8.9% in assay [4]; 1.65% in assay [5]; 34.1% in assay [6].
